The text below walks through data of PubChem BioAssay (NCI).

Experiment [1] is described as follows: NCI Yeast Anticancer Drug Screen. Data for the rad50 strain (AID 155).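 Further: 0% = growth of vehicle-only cultures of the same strain.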 The note with it: S. cerevisiae rad50 strain growth inhibition, stronger effect = higher value. An outline of the steps:
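Growth of the mutant yeast was measured after compound exposure and referenced to vehicle-treated cultures.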

A short description of experiment [2]: NCI Yeast Anticancer Drug Screen. Data for the mec2-1 strain (AID 157). As to conditions: S. cerevisiae mec2-1 strain, stronger effect = higher value. An outline of the steps: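 Vehicle-treated cultures served as reference for growth inhibition of compound-exposed mec2-1 yeast.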
The nature of experiment [3]: NCI Yeast Anticancer Drug Screen. Data for the sgs1 mgt1 strain (AID 161).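 Further: 0% = growth of cultures given vehicle only.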 The note with it: S. cerevisiae sgs1 mgt1 strain, stronger effect = higher value. An outline of the steps: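 Genetically altered yeast, compound exposure, growth inhibition relative to vehicle.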
Experiment [4] is described as follows: NCI Yeast Anticancer Drug Screen. Data for the cln2 rad14 strain (AID 165).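 Further: 0% = growth equal to vehicle treated cultures.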 The note with it: S. cerevisiae cln2 rad14 strain, stronger effect = higher value. An outline of the steps: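 Each compound was tested on cln2 rad14 yeast. Inhibition of growth was calculated against vehicle-exposed controls.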
A short description of experiment [5]: NCI Yeast Anticancer Drug Screen. Data for the bub3 strain (AID 167). The note with it: S. cerevisiae bub3 mutant strain, stronger effect = higher value. The essentials: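 Whole-cell yeast assay. The mutant strain was incubated with compounds, and growth inhibition was determined by comparison with vehicle-treated cells.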
Experiment [6] can be described thus: NCI Yeast Anticancer Drug Screen. Data for the mlh1 rad18 strain (AID 175). The note with it: S. cerevisiae mlh1 rad18 strain growth inhibition, stronger effect = higher value. The essentials:
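Vehicle-treated cultures served as the reference for growth inhibition in a yeast strain carrying DNA damage repair alterations exposed to each compound.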

Setting [7] is: at 5.0 µM (retest, dose inferred, filed as 0.5).
[8] abbreviates: at 50.0 µM (retest, dose inferred, filed as 5.0).

This is part of a sample that, as a whole, favours compounds with a hit. Of some 79,000 tested, about 15% had one in any assay. Unmarked numbers belong to inactive results. Calls of active or inactive are those of the source. No stated cut-off is given here; in the data, active means growth inhibition above about 70%; inactive means the rest.

Turning to `COc1ccc2ccnc(Cc3ccc(OCc4ccccc4)c(OC)c3)c2c1`, the growth inhibition is 42% in experiment [1] (setting [7]); 42% in experiment [1] (setting [8]); 89.5% (active) in experiment [1] (at 50.0 µM); 27% in experiment [2] (setting [7]); 27% in experiment [2] (setting [8]); 87.3% (active) in experiment [2] (at 50.0 µM). Also, the growth inhibition in experiment [3] (setting [7]) was 28%; in experiment [3] (setting [8]), 28%; in experiment [3] (at 50.0 µM), 89.7% (active); in experiment [4] (setting [7]), 12%; in experiment [4] (setting [8]), 12%; in experiment [4] (at 50.0 µM), 87% (active). Moreover, the growth inhibition in experiment [5] (setting [7]) is 28%; in experiment [5] (setting [8]) it was 28%; in experiment [5] (at 50.0 µM), 86.5% (active); in experiment [6] (setting [7]), 29%; in experiment [6] (setting [8]) it was 29%; in experiment [6] (at 50.0 µM), 86% (active).

For `CC(C)C[P+](c1ccccc1)(c1ccccc1)c1ccccc1`, the growth inhibition in experiment [1] (setting [7]) is 0%; in experiment [1] (setting [8]), 23%; in experiment [1] (at 50.0 µM) it was 62.6%; in experiment [2] (setting [7]), -3%; in experiment [2] (setting [8]), 54%; in experiment [2] (at 50.0 µM) it was 58.9%. In addition, the growth inhibition in experiment [3] (setting [7]) is -34%; in experiment [3] (setting [8]), 9%; in experiment [3] (at 50.0 µM), 50.6%; in experiment [4] (setting [7]), -5%; in experiment [4] (setting [8]), 10%; in experiment [4] (at 50.0 µM) it was 49.5%. Further, the growth inhibition is -7% in experiment [5] (setting [7]); 24% in experiment [5] (setting [8]); 54.2% in experiment [5] (at 50.0 µM); 12% in experiment [6] (setting [7]); 45% in experiment [6] (setting [8]); 73.9% (active) in experiment [6] (at 50.0 µM).

`COc1cccc(/C=C2\CCC(CN(C)C)C2=O)c1` (configuration not stated): the growth inhibition was 27% in experiment [1] (setting [7]); 95% (active) in experiment [1] (setting [8]); 93.5% (active) in experiment [1] (at 50.0 µM); 21% in experiment [2] (setting [7]); 99% (active) in experiment [2] (setting [8]); 93.8% (active) in experiment [2] (at 50.0 µM). Further, the growth inhibition in experiment [3] (setting [7]) was 39%; in experiment [3] (setting [8]), 99% (active); in experiment [3] (at 50.0 µM), 93.3% (active); in experiment [4] (setting [7]), 28%; in experiment [4] (setting [8]), 98% (active); in experiment [4] (at 50.0 µM), 91.6% (active). Moreover, the growth inhibition in experiment [5] (setting [7]) is 48%; in experiment [5] (setting [8]), 99% (active); in experiment [5] (at 50.0 µM), 92.5% (active); in experiment [6] (setting [7]), 35%; in experiment [6] (setting [8]), 99% (active); in experiment [6] (at 50.0 µM) it was 91.7% (active).

On to `CCCCN(CCCC)CC(=O)c1ccc2cc(Cl)c3ccccc3c2c1`, for which the growth inhibition in experiment [1] (setting [7]) was 20%; in experiment [1] (setting [8]) it was 91% (active); in experiment [1] (at 50.0 µM), 95.3% (active); in experiment [2] (setting [7]) it was 23%; in experiment [2] (setting [8]), 93% (active); in experiment [2] (at 50.0 µM), 95.5% (active). The growth inhibition in experiment [3] (setting [7]) is 56%; in experiment [3] (setting [8]), 90% (active); in experiment [3] (at 50.0 µM), 95.8% (active); in experiment [4] (setting [7]), 7%; in experiment [4] (setting [8]), 90% (active); in experiment [4] (at 50.0 µM), 92.7% (active). The growth inhibition is 18% in experiment [5] (setting [7]); 91% (active) in experiment [5] (setting [8]); 95.3% (active) in experiment [5] (at 50.0 µM); 31% in experiment [6] (setting [7]); 84% (active) in experiment [6] (setting [8]); 94.7% (active) in experiment [6] (at 50.0 µM).

Consider `COc1ccc(/C=C2\CCC(CN3CCOCC3)C2=O)cc1` (configuration not stated), for which the growth inhibition in experiment [1] (setting [7]) was 65%; in experiment [1] (setting [8]) it was 99% (active); in experiment [1] (at 50.0 µM), 93.5% (active); in experiment [2] (setting [7]), 92% (active); in experiment [2] (setting [8]), 100% (active); in experiment [2] (at 50.0 µM) it was 93.8% (active). In addition, the growth inhibition in experiment [3] (setting [7]) was 55%; in experiment [3] (setting [8]), 99% (active); in experiment [3] (at 50.0 µM), 93.2% (active); in experiment [4] (setting [7]), 46%; in experiment [4] (setting [8]), 99% (active); in experiment [4] (at 50.0 µM), 91.8% (active). The growth inhibition is 96% (active) in experiment [5] (setting [7]); 99% (active) in experiment [5] (setting [8]); 92.7% (active) in experiment [5] (at 50.0 µM); 89% (active) in experiment [6] (setting [7]); 97% (active) in experiment [6] (setting [8]); 89.7% (active) in experiment [6] (at 50.0 µM).

As to `CC(C)=NOCCOC(=O)C(c1ccccc1)c1ccccc1`, the growth inhibition is -4% in experiment [1] (setting [7]); 3% in experiment [1] (setting [8]); 80.7% (active) in experiment [1] (at 50.0 µM); -5% in experiment [2] (setting [7]); 2% in experiment [2] (setting [8]); 75% (active) in experiment [2] (at 50.0 µM). The growth inhibition in experiment [3] (setting [7]) is -8%; in experiment [3] (setting [8]), -2%; in experiment [3] (at 50.0 µM) it was 92% (active); in experiment [4] (setting [7]), 0%; in experiment [4] (setting [8]) it was 18%; in experiment [4] (at 50.0 µM) it was 39.6%. Also, the growth inhibition in experiment [5] (setting [7]) was 7%; in experiment [5] (setting [8]), 25%; in experiment [5] (at 50.0 µM) it was 96.6% (active); in experiment [6] (setting [7]), -6%; in experiment [6] (setting [8]), 0%; in experiment [6] (at 50.0 µM), 89% (active).

For `COc1ccc2c(c1)OC(c1ccccc1O)CC2=O` (configuration not stated), the growth inhibition in experiment [1] (setting [7]) was 0%; in experiment [1] (setting [8]), -17%; in experiment [1] (at 50.0 µM) it was 55.9%; in experiment [2] (setting [7]) it was -44%; in experiment [2] (setting [8]), -30%; in experiment [2] (at 50.0 µM) it was 24.1%. For the same compound, the growth inhibition is -10% in experiment [3] (setting [7]); 11% in experiment [3] (setting [8]); 72.1% (active) in experiment [3] (at 50.0 µM); -14% in experiment [4] (setting [7]); 12% in experiment [4] (setting [8]); 20.7% in experiment [4] (at 50.0 µM). The growth inhibition in experiment [5] (setting [7]) is -2%; in experiment [5] (setting [8]), -9%; in experiment [5] (at 50.0 µM), 55.5%; in experiment [6] (setting [7]), -70%; in experiment [6] (setting [8]) it was -34%; in experiment [6] (at 50.0 µM) it was 36.5%.

As to `CCOC(=O)Cc1csc2[n+]1C(=O)/C(=C\c1cccc(Cl)c1Cl)S2`, the growth inhibition was 11% in experiment [1] (setting [7]); 20% in experiment [1] (setting [8]); 69.4% in experiment [1] (at 50.0 µM); 0% in experiment [2] (setting [7]); 28% in experiment [2] (setting [8]); 60% in experiment [2] (at 50.0 µM). The growth inhibition in experiment [3] (setting [7]) is 1%; in experiment [3] (setting [8]), 52%; in experiment [3] (at 50.0 µM), 83.4% (active); in experiment [4] (setting [7]), -11%; in experiment [4] (setting [8]), 32%; in experiment [4] (at 50.0 µM), 31.8%. Also, the growth inhibition in experiment [5] (setting [7]) is -32%; in experiment [5] (setting [8]), 52%; in experiment [5] (at 50.0 µM), 75.8% (active); in experiment [6] (setting [7]) it was 14%; in experiment [6] (setting [8]) it was 29%; in experiment [6] (at 50.0 µM), 72.5% (active).

As for `O=c1[nH][nH]c(=O)c2c1nc(SCc1ccccc1)n2Cc1ccccc1`, the growth inhibition in experiment [1] (setting [7]) is -3%; in experiment [1] (setting [8]) it was -4%; in experiment [1] (at 50.0 µM), 8.05%; in experiment [2] (setting [7]), -3%; in experiment [2] (setting [8]), 5%; in experiment [2] (at 50.0 µM) it was -10.9%. Moreover, the growth inhibition in experiment [3] (setting [7]) was -1%; in experiment [3] (setting [8]), 2%; in experiment [3] (at 50.0 µM), 1.25%; in experiment [4] (setting [7]) it was -3%; in experiment [4] (setting [8]), -4%; in experiment [4] (at 50.0 µM) it was 75.8% (active). Besides, the growth inhibition was -6% in experiment [5] (setting [7]); -4% in experiment [5] (setting [8]); 2.3% in experiment [5] (at 50.0 µM); -2% in experiment [6] (setting [7]); 7% in experiment [6] (setting [8]); 9.45% in experiment [6] (at 50.0 µM).
